Screening results from PubChem.
This is one part of a sample in which hits are shown more often than they occur.
Marburg entry inh – qHTS for inhibitors of binding or entry into cells for Marburg Virus; Marburg virus pseudotyped entry inhibition, cell reporter; actives 1.8% (n = 300,000); Potency, µM (highest dose often 37.8 µM), inactives show at the top dose activity change, negative = inhibition, actives largely listed as inhibitors; calls by dose curve; tested in HEK293 cells; further: potency means the concentration at half of the fitted maximal effect; on the % scale 0 is the no-effect control and ±100 the full control effect
Shiga inhibitor – A qHTS for Small Molecule Inhibitors of Shiga Toxin; Vero cells, Shiga toxin protein synthesis inhibition reporter; inhibition, % at 38.7 µM; actives 9.2% (n = 290,000); AID 2315, 2010; in the data active means inhibition mostly above about 28%, no sharp cut-off; inactive means mostly below about 43%; further: 0% is about no effect
VACV Venus inh – qHTS for Stage-Specific Inhibitors of Vaccinia Orthopoxvirus: Venus Reporter Primary qHTS | Vaccinia virus Venus reporter expression, fluorescence | Potency, µM (top dose mostly 36.5 µM), inactives show top-dose activity change, negative = inhibition, usual class: inhibitors | actives 0.46% (n = 330,000); calls by dose curve; tested in A549 cells; further: potency means the concentration at half of the fitted maximal effect; on the % scale 0 is the no-effect control and ±100 the full control effect; nearly all actives have a fitted effect of over 30% in size
VACV mCherry inh – qHTS for Stage-Specific Inhibitors of Vaccinia Orthopoxvirus: mCherry Reporter Primary qHTS. Vaccinia virus mCherry reporter infection, fluorescence. actives 0.63% (n = 310,000). Potency, µM (series often up to 36.5 µM), for the others: top-dose activity change, negative = inhibition, usual class: inhibitors; calls by dose curve; tested in A549 cells; further: potency means the concentration at half of the fitted maximal effect; on the % scale 0 is the no-effect control and ±100 the full control effect; nearly all actives have a fitted effect of over 35% in size
CHX counter – Cycloheximide Counterscreen for Small Molecule Inhibitors of Shiga Toxin; cell reporter, cycloheximide protein synthesis inhibition counterscreen; max response, %; actives 12% (n = 300,000); AID 2314, 2010; in the data active means max response mostly above about 13%, no sharp cut-off; inactive means mostly below about 14%; further: read at 38.3 µM for the half of the compounds with a filed dose; 0% is about no effect
Lassa entry inh – qHTS for Inhibitors of binding or entry into cells for Lassa Virus; Lassa virus pseudotype entry inhibition, cell reporter; Potency, µM (highest dose often 37.9 µM), for inactives: top-dose activity change, negative = inhibition, usual class: inhibitors; actives 1.2% (n = 300,000); AID 540256, 2011; calls by dose curve; tested in HEK293 cells; further: potency means the concentration at half of the fitted maximal effect; on the % scale 0 is the no-effect control and ±100 the full control effect; nearly all actives have a fitted effect of over 50% in size
* hit, by the source's call; i = inactive; ? = inconclusive; . = no result shown; + = active, no number; [ ] = remark or other dose.

SMILES	Marburg entry inh	Shiga inhibitor	VACV Venus inh	VACV mCherry inh	CHX counter	Lassa entry inh
CCc1cc(C(=O)NCc2c(C)ncc3c2CCN(C(=O)C2=CCCC2)C3)no1	.	.	7%	-8%	.	.
Cc1cc([N+](=O)[O-])ccc1NC(=O)c1cc2ccccc2o1	-1%	168*	-19%	-13%	30*	?
COCCn1c(C)cc(/C=N/NC(=O)c2cccnc2)c1C	?	69*	-2%	-11%	22*	.
O=c1c2sccc2nc(SCc2cc(=O)n3cc(Br)ccc3n2)n1Cc1ccccn1	?	93*	-4%	7%	26*	-25%
CCCNC(=O)c1oc2ccc3c(c2c1C)C=CC(C)(C)O3	?	76*	-12%	-19%	49*	-7%
O=C(c1cccc(Oc2ccccc2)c1)N1CCN(c2ccccn2)CC1	?	6	-5%	i	12	?
NC(=O)C1CCN(C(=O)c2ccc3c(c2)N(Cc2cccc(Cl)c2)C(=O)c2ccccc2S3=O)CC1 (centres undefined)	.	.	-11%	-4%	.	17%[46.1 µM]
CCOc1ccc(-n2nc3ccc(NC(=O)CC)cc3n2)cc1	24%	55*	-6%	-16%	31*	?
O=C(NCCCN1CCN(c2cccc(Cl)c2)CC1)c1cnn(-c2ccc(F)cc2)c1-n1cccc1	.	.	-24%	?	.	10%[46.1 µM]
O=C(NC1CC1)c1cc2ccccc2o1	.	43*	.	.	15*	.
COc1ccc(N2CCN(c3c(S(=O)(=O)c4ccccc4)cnc4ccc(OC)cc34)CC2)cc1	8.9µM*	13	-19%	i	-2	?
OCC1CCCN(c2nc(CN3CCCCC3)nc3scc(-c4ccccc4)c23)C1 (centres undefined)	?	-8	.	.	-3	?
Cc1ccccc1OCC(=O)NNC(=O)c1ccc2c(=O)n3c(nc2c1)CCC3	10%	.	-7%	-7%	.	7%
CC1C=C2OC(N)=C(C#N)C(c3ccncc3)C2C(=O)N1CCN(C)C (centres undefined)	1%	.	.	.	.	.
COc1ccc(NC(=O)c2cc(C)on2)cc1	.	89*	.	.	56*	.
CCSc1nnc(NC(=O)NC(C)(C(F)(F)F)C(F)(F)F)s1	?	9	?	-21%	-2	?
C=CCN(C(=O)CSC1=NC(=O)CN1C(C)=O)c1nc(C)c(-c2ccccc2)s1	-17%[46.1 µM]	50	?	?	30*	12%
CC1(C(=O)NS(=O)(=O)C2CC2)CCCN(C(=O)C2(c3ccc(Cl)cc3)CCCC2)C1 (centres undefined)	.	.	-5%	5%	.	.
Cc1nc2ccc(S(=O)(=O)N3CCN(S(=O)(=O)c4c(F)cccc4F)CC3)cc2s1	.	-6	.	.	-11	.
Cc1cc(-c2nnc(SCC(=O)Nc3nccs3)o2)no1	.	43*	.	.	20*	.
Cc1nnc(SCC(=O)c2ccc(Cl)cc2)s1	4%[46.1 µM]	87*	3%	-18%	43*	-7%[46.1 µM]
CC(C)(C)c1ccc(-c2nnc(N)o2)cc1	12%[46.1 µM]	67*	-24%	2%	37*	-9%
COC(=O)C1C(O)=C(C=Nc2ccc3ccccc3c2)C(=O)CC1(C)C (centres undefined)	.	17	.	.	15*	.
O=C1C(Nc2ccc(O)cc2)=C/C(=N/S(=O)(=O)c2cccs2)c2ccccc21	2.5µM*	20	2µM*	?	21*	3.5µM*
CC(C)NC(=O)c1cc2c(=O)n3ccccc3nc2s1	-3%[46.1 µM]	-2	-11%	i	2	13%[46.1 µM]
SMILES	Marburg entry inh	Shiga inhibitor	VACV Venus inh	VACV mCherry inh	CHX counter	Lassa entry inh
COc1ccc(NC(=O)c2ccc(OC(F)F)cc2)cc1Cl	-28%	+	-23%	-23%	47*	?
Cc1nn(Cc2ccccc2)c(C)c1NC(=O)CCCn1nc(C)c([N+](=O)[O-])c1C	1%	-13	-6%	17%	-1	?
O=C(NCc1ccccn1)c1coc(=O)c(Br)c1	-13%	10	-8%	.	1	-1%
Cc1cc(/C=C2/C(=O)NN(c3ccccc3)C2=O)c(C)n1-c1ccc(O)cc1	7.1µM*	13	-27%	-19%	18	?
CCOC(=O)CSc1nnc(-c2c[nH]c3ccccc23)o1	5%	18	-8%	i	5	1%
c1ccc(-c2nc(C3CCCCC3)no2)cc1	7%	45*	-1%	-14%	28*	?
COc1cc(Cl)c(NC(=O)CCc2nc3cccnc3n2-c2ccccc2)c(OC)c1	-22%[46.1 µM]	.	-8%	-18%	.	2%[46.1 µM]
O=C(Nc1ccc(C(=O)O)cc1)/C(=C\c1ccc2c(c1)OCO2)NC(=O)c1ccccc1	3%	8	-7%	-8%	-2	-5%
COc1ccc(NC(=O)Cn2c(SCc3c(F)cccc3Cl)nc3ccncc32)cc1OC	22%[46.1 µM]	.	6%	-12%	.	?
O=C(CSc1ccccn1)Nc1nc2ccccc2s1	?	19	-12%	i	28*	5%
CCN(CC)S(=O)(=O)c1cc(NC(=O)C2Cc3ccccc3C(=O)O2)ccc1C (centres undefined)	.	56*	.	.	27*	.
CNC(=O)c1csc(-c2cccs2)n1	6%	64	-15%	-2%	21	12%
CCOC(=O)Cn1c(-c2ccc(Cl)nc2)nc2ccccc21	-3%	16	.	.	-3	8%
COc1cccc(C(=O)NCC2Cc3cccc(-c4cccnc4)c3O2)c1 (centres undefined)	.	.	-13%	-10%	.	.
O=C(c1cccs1)c1cn(CCOc2ccc(F)cc2)c2ccccc12	-15%[46.1 µM]	.	-14%	-19%	.	21%[46.1 µM]
Fc1ccc(NC(=S)NC2CCN(Cc3ccccc3)CC2)cc1	.	2	-19%	-10%	-4	.
COc1ccccc1-c1noc(-c2ccc(NCc3cccnc3)c([N+](=O)[O-])c2)n1	10%[46.1 µM]	.	-16%	-10%	.	5%[46.1 µM]
C=CCOc1ccc(/C=C/C(C)=N\O)cc1	2%	85*	.	.	50*	-5%
Cc1occc1-c1nnc(SCC(=O)N(C)C)o1	20%	54	-12%	-10%	33*	?
OC(COc1ccc(OCC(O)CN2CCCCCC2)cc1)CN1CCCCCC1 (centres undefined)	11µM*	-6	-26%	.	-2	?
COc1cc(=O)n2c(c1C(=O)N(C)Cc1nonc1C)CCN(C(=O)c1cccc(C)c1C)CC2	.	.	0%	i	.	.
COc1ccc(OCC(=O)Nc2cccc(-c3nc4ccccc4[nH]3)c2)cc1	?	20	.	.	14*	-2%
CC(C)c1ccc(NC(=O)COc2nncc3ccccc23)cc1	24%[46.1 µM]	43*	-11%	-12%	24*	20%
COc1cccc(N=Nc2c(C)[nH]n(-c3ccccc3)c2=O)c1	.	.	.	.	2	.
Fc1ccc(CNc2nc(-c3ccc(Cl)cc3)cc(C(F)(F)F)n2)cc1	-10%[46.1 µM]	.	5%	-12%	.	16%[46.1 µM]
CCOC(=O)C1=CN(Cc2ccco2)S(=O)(=O)N(CC)C1c1ccccc1 (centres undefined)	.	.	0%	i	.	.
Nc1nc2ccc(O)cc2s1	3%	10	-18%	-16%	5	11%
